In PubChem BioAssay (EPA / NIEHS) one finds outcome and AC50 data, which are given here for 19 compounds.

A short description of assay [1]: CEETOX_H295R_CORTIC: CeeTox H295R High-throughput Steroidogenesis Assay for Corticosterone (CORTIC) (AID 2283437).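 Further: corticosterone secreted into medium quantified by mass spectrometry.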 Particulars: actives raise or lower the signal. The procedure, abridged: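 Corticosterone secreted into medium is measured by reverse-phase HPLC with tandem MS following liquid-liquid extraction. Cells are forskolin-stimulated (10 uM, 48 h) before 48 h test exposure; activity fitted in both directions against DMSO.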

A short description of assay [2]: CEETOX_H295R_CORTISOL: CeeTox H295R High-throughput Steroidogenesis Assay for Cortisol (AID 2283438).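 Further: cortisol secreted into medium quantified by LC-MS/MS.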 The conditions noted are these: actives raise or lower the signal. Put shortly:
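H295R human adrenal cells were prestimulated 48 h with 10 uM forskolin, then exposed 48 h to test chemical (0.1% DMSO final). Medium cortisol was quantified by HPLC-MS/MS after MTBE extraction; bidirectional fitting relative to DMSO baseline.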

Assay [3] can be described thus: CEETOX_H295R_DOC: CeeTox H295R High-throughput Steroidogenesis Assay for DOC (AID 2283439). The conditions noted are these: actives raise or lower the signal. Put shortly:
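H295R adrenal cells prestimulated 48 h with 10 uM forskolin, then exposed 48 h to test chemical (0.1% DMSO final). Medium 11-deoxycorticosterone extracted with MTBE, quantified by HPLC-MS/MS; bidirectional fit versus DMSO baseline; MTT viability in same wells.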

The nature of assay [4]: CEETOX_H295R_PROG: CeeTox H295R High-throughput Steroidogenesis Assay for Progesterone (PROG) (AID 2283442).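 On AC50: human H295R adrenal cells primed with 10 µM forskolin before dosing.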 The conditions noted are these: actives raise or lower the signal. The procedure, abridged: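 Progesterone read-out: HPLC-MS/MS on MTBE extracts of conditioned medium after 48 h chemical exposure of forskolin-primed (10 uM, 48 h) H295R cells. Gain or loss of signal was fitted relative to DMSO baseline.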

Read-out in assay [5]: Tumor necrosis factor receptor superfamily member 6 (Homo sapiens) (UniProt P25445)
Put plainly: LTEA_HepaRG_FAS: Life Technologies and Expression Analysis (LTEA) Assay for Fas cell surface death receptor (FAS) using HepaRG (AID 2283447). Particulars: mRNA level, 48 h; actives raise or lower the signal. Put shortly:
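FAS transcript level was measured by TaqMan qRT-PCR against three housekeeping genes after 48 h chemical exposure. Cells were HepaRG, 0.5% DMSO vehicle, with a top concentration of 100 uM and half-log dilutions over eight points, in duplicate.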

Read-out in assay [6]: Fatty acid synthase (Homo sapiens) (UniProt P49327)
Put plainly: LTEA_HepaRG_FASN: Life Technologies and Expression Analysis (LTEA) Assay for Fatty Acid Synthase (FASN) using HepaRG (AID 2283448). The conditions noted are these: mRNA level, 48 h; actives raise or lower the signal. Put shortly:
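Differentiated human HepaRG cells were exposed for 48 h in serum-free induction medium to eight half-log concentrations up to 100 uM in 0.5% DMSO, in duplicate. FASN mRNA was quantified by TaqMan qRT-PCR, normalized to ACTB/GAPDH/POLR2A, and fitted bidirectionally against DMSO.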

Read-out in assay [7]: Cyclin Dependent Kinase Inhibitor 1A (CDKN1A), CDKN1A (gene 1026)
Put plainly: LTEA_HepaRG_CDKN1A: Life Technologies and Expression Analysis (LTEA) Assay for Cyclin Dependent Kinase Inhibitor 1A (CDKN1A) using HepaRG (AID 2283450). Particulars: mRNA level, 48 h; actives raise or lower the signal. Put shortly: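 HepaRG, 48 h dosing, 8-pt half-log series from 100 uM top, 0.5% DMSO vehicle, duplicates. Readout: TaqMan qRT-PCR of CDKN1A transcript, housekeeping-normalized (ACTB, GAPDH, POLR2A). Up/down curve fit relative to DMSO.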

A short description of assay [8]: CEETOX_H295R_ESTRADIOL: CeeTox H295R High-throughput Steroidogenesis Assay for Estradiol (AID 2283440).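 Further: estradiol secreted into medium quantified by LC-MS/MS after dansyl derivatisation.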 Particulars: actives raise or lower the signal. The procedure, abridged:
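H295R, 48 h forskolin (10 uM) prestim → 48 h compound, 0.1% DMSO final. Estradiol in medium: MTBE extraction, dansyl chloride derivatization, LC-MS/MS. Fit bidirectional vs DMSO baseline; MTT viability in same wells.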

A short description of assay [9]: CEETOX_H295R_ESTRONE: CeeTox H295R High-throughput Steroidogenesis Assay for Estrone (AID 2283441).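 Further: estrone secreted into medium measured by LC-MS/MS after dansyl derivatization.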 The conditions noted are these: actives raise or lower the signal. The procedure, abridged: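 H295R cells; 48 h forskolin (10 uM) prestimulation; 48 h compound exposure, 0.1% DMSO final. Medium estrone: MTBE extraction, dansyl derivatization, HPLC-MS/MS. Bidirectional fit vs DMSO.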

Read-out in assay [10]: Cyclin D2 (CCND2), CCND2 (gene 894)
Put plainly: LTEA_HepaRG_CCND2: Life Technologies and Expression Analysis (LTEA) Assay for Cyclin D2 (CCND2) using HepaRG (AID 2283449). The conditions noted are these: mRNA level, 48 h; actives raise or lower the signal. The procedure, abridged: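 Read-out is CCND2 mRNA level measured by qRT-PCR in human HepaRG liver cells and normalised to three housekeeping genes. Chemicals were applied for 48 h at up to 100 uM, with gain or loss fitted relative to 0.5% DMSO.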

Structures are written as SMILES. Active and inactive are the calls of the source. How the source made its calls: active means hit-call score of the fitted dose curve at least 0.9, where 1 is the maximum; inactive means score below 0.9.

Chain of Fatty acid synthase (Homo sapiens) (P49327 whole entry, looked up): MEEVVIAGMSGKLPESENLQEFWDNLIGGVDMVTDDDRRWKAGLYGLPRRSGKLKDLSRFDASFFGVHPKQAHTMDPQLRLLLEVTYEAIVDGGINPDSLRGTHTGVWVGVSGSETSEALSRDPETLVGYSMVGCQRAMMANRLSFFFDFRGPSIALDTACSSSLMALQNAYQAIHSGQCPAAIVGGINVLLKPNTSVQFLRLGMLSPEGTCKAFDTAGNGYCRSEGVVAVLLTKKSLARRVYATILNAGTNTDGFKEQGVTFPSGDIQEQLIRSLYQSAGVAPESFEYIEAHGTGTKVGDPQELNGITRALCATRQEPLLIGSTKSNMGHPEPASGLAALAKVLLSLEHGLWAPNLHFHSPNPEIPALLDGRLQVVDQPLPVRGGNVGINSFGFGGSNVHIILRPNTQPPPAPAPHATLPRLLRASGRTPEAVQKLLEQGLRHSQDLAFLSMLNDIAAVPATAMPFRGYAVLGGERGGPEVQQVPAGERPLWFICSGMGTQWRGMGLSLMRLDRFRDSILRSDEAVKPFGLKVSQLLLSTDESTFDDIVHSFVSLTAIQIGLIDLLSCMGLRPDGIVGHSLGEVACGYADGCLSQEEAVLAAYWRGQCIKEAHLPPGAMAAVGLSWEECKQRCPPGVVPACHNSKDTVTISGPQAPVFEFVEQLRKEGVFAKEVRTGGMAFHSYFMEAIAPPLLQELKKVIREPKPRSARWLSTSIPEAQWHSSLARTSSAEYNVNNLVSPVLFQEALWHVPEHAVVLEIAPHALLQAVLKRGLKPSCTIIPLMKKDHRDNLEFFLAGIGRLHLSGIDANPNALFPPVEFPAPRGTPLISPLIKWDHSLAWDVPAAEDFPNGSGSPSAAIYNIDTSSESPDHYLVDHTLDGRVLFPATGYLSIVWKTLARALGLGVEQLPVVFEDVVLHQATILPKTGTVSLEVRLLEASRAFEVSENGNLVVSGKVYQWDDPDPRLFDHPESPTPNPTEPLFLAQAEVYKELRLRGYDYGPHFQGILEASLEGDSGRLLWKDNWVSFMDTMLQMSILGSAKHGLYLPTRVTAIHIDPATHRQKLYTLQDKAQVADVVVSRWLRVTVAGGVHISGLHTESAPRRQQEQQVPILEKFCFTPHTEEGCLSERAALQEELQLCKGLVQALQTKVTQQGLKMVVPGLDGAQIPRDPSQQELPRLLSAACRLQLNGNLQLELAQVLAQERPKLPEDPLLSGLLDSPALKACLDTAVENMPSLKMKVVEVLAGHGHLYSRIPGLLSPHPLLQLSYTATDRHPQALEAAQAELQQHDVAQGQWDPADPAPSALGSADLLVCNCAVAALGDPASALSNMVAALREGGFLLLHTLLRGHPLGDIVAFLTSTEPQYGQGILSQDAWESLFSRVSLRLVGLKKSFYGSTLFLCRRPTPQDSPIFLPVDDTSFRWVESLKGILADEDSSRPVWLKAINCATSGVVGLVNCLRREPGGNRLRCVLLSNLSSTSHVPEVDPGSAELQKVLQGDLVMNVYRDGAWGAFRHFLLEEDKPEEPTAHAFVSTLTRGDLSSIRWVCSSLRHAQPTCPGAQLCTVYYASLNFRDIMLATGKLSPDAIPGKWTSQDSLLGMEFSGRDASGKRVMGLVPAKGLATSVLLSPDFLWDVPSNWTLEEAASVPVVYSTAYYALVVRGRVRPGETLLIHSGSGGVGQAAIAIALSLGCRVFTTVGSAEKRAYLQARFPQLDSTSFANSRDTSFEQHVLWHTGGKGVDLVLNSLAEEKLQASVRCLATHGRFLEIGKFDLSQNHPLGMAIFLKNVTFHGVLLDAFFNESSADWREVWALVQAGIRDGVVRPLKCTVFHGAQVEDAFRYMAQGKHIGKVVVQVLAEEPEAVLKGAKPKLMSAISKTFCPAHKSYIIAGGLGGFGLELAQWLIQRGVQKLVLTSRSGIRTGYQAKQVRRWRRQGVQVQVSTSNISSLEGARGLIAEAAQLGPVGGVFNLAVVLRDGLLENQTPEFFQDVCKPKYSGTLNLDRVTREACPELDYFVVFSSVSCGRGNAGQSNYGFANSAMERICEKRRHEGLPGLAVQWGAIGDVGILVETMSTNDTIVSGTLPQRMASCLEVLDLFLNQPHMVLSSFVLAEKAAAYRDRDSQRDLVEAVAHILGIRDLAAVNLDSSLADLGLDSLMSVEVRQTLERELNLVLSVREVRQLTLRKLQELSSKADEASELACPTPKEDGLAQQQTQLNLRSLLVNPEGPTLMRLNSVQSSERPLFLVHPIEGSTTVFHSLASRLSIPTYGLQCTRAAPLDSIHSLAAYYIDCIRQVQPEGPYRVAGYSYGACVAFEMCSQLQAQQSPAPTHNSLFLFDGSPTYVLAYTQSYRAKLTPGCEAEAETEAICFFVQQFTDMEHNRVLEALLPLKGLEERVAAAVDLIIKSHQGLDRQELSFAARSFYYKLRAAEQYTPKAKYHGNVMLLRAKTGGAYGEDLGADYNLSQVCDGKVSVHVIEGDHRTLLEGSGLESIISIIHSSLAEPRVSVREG

In the case of `Nc1ccc(Cl)cc1N`, the outcome in [1], in assay [2] and in assay [3] was inactive. Also, the AC50 (as a rule, the concentration at which the activity in the assay is half-maximal) was 1.89 µM (active) in assay [4], 13.3 µM (active) in assay [5], 37.9 µM (active) in assay [6] and 11.4 µM (active) in assay [7].

`CCC(C)c1ccc(O)cc1` (stereo not drawn): the outcome in assay [1], in assay [2], in assay [3], in assay [4], in assay [5] and in [6] was inactive. Also, in assay [7], the call was inactive.

Regarding `Nc1ccc(Cc2ccc(N)cc2)cc1`, the call in [1], in assay [5], in [6] and in [7] was inactive. The AC50 in [2] is 24 µM (active); in assay [3] it was 65.5 µM (active); in [4], 3.84 µM (active).

Turning to `O=C(Nc1ccccc1)c1ccccc1I`, the call in [1], in assay [2], in [8], in assay [9], in [5] and in assay [7] was inactive. In addition, the concentration at half-maximal activity (AC50) is 25.7 µM (active) in assay [3], 7.28 µM (active) in assay [4] and 13.2 µM (active) in assay [6].

Consider `[As]#[In]`, for which the compound was called inactive in [1], in assay [3], in assay [4], in [5], in assay [6] and in assay [7].

Turning to `CC(C)(O)c1cnn2c(-c3ccc(F)c(-c4c(F)cccc4C#N)c3)cnc2n1`, the outcome in assay [1], in assay [2], in assay [3], in [5], in assay [6] and in assay [10] was inactive. Further, the outcome in assay [7] was inactive. In addition, in [4], the AC50 is 0.251 µM (active).

On to `O=[N+]([O-])c1ccc(Oc2ccc(Cl)cc2Cl)cc1`, for which the compound was classed as inactive in assay [1], in [3], in assay [4], in [5] and in [7]. The AC50 in assay [6] was 50 µM (active).

For the compound `Nc1ccc(N=Nc2ccccc2)cc1`, the compound was classed as inactive in [1], in assay [8] and in assay [9]. In addition, the half-maximal activity concentration (AC50) is 68.7 µM (active) in [2]; 12.8 µM (active) in assay [3]; 75.6 µM (active) in assay [4]; 13 µM (active) in assay [5]; 21.6 µM (active) in assay [6]; 11.2 µM (active) in [7].

With `Cn1cc(-c2ccccc2)c(=O)c(-c2cccc(C(F)(F)F)c2)c1`, the compound was classed as inactive in assay [1], in assay [2], in [3], in [4], in assay [5] and in [10]. Besides, the AC50 in assay [6] was 9.92 µM (active); in [7] it was 63.8 µM (active).

With `O=P(OCCCl)(OCCCl)OCCCl`, the result in [1], in assay [2], in assay [3], in assay [4], in [5] and in [6] was inactive. In assay [7], the call was inactive.

As for `O=C(Oc1ccc(Br)cc1)N1CCN2CCC1CC2`, the compound was called inactive in assay [1], in assay [2], in assay [5], in [10] and in assay [7]. Also, the figures for the AC50 in assay [3], in assay [4] and in [6] were 1.06 µM (active), 1.3 µM (active) and 75.9 µM (active), respectively.

For the compound `CCOc1cccc(C2(N3CCN(c4ccccc4)CC3)CCC(C)CC2)c1` (stereo not drawn), the AC50 in assay [1] was 23.6 µM (active); in [3], 29.8 µM (active); in assay [4] it was 35.5 µM (active). The outcome in assay [2], in assay [5], in assay [6] and in assay [7] was inactive.

Take `c1ccc(N=Nc2ccccc2)cc1`: the call in [1], in assay [2], in assay [5], in assay [6] and in assay [7] was inactive.

As to `CC(C)N(Cc1ccccc1)C(=O)C(C)(C)C`, the call in assay [4], in assay [5], in [6], in [10] and in assay [7] was inactive.

On to `Cc1cccc(N)c1N`, for which the result in [1], in [2], in [3], in assay [5] and in assay [7] was inactive. The AC50 in assay [4] is 15.4 µM (active); in assay [6] it was 33.4 µM (active).

Take `c1ccc(NNc2ccccc2)cc1`: the result in assay [2], in [4], in [5], in assay [6] and in [7] was inactive.

For the compound `CCCCCOC(=O)c1ccccc1C(=O)OCCCCC`, the compound was classed as inactive in assay [1], in assay [3], in assay [8], in [9], in [4] and in assay [5]. Moreover, the compound was called inactive in assay [6] and in assay [7].

Turning to `Cc1ccc(N=C=O)cc1N=C=O`, the result in [1], in assay [2], in assay [3], in assay [4] and in [5] was inactive. The AC50 in assay [6] was 15.9 µM (active); in [7], 72.2 µM (active).

`Cc1cc(N=Nc2ccccc2C)ccc1N`: the AC50 in [1] was 2.24 µM (active); in assay [4], 2.5 µM (active); in assay [5], 3.37 µM (active); in assay [6] it was 2.9 µM (active); in [7] it was 3.36 µM (active). The compound was called inactive in assay [2] and in assay [3].
